Assay results from PubChem BioAssay AID651592 (Sanford-Burnham Center for Chemical Genomics, 2012).
Activity calls are given as the source filed them.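 Rule for the calls: active = NF-kB reporter IC50 at most 10 µM, IL-8 IC50 within fivefold of it with bacterial filtrate but not with TNF-alpha; inactive = the rest.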

Molecular target: Interleukin-8 (Homo sapiens) (UniProt P10145)
Assay: inhibitors of NFkB activation in CF airway cells, SAR follow-up, KKLEB cells, panel, IL8 HTRF, NFkB-GFP (AID 651592);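 note: immortalized cystic fibrosis airway epithelial KKLEB cells with an NF-kB GFP reporter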
Conditions: PAF/TNFa-induced NFkB-GFP / IL8 HTRF, mean of runs

Interleukin-8 (Homo sapiens), sequence (P10145 whole entry, looked up): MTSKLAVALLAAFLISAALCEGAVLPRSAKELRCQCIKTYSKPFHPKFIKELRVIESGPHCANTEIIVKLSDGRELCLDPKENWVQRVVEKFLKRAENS

Row | SMILES | outcome
1 | O=C(Nc1ccc(N2CCN(C(=O)c3ccccc3)CC2)cc1)c1ccccn1 | active
2 | O=C(Nc1ccc(N2CCN(C(=O)c3ccccc3F)CC2)cc1)c1ccccn1 | active
3 | O=C(Nc1ccc(N2CCN(C(=O)c3ccc(F)cc3)CC2)cc1)c1ccccn1 | active
4 | O=C(Nc1ccc(N2CCN(C(=O)c3ccccc3F)CC2)cc1)c1ccncc1 | active
5 | O=C(Nc1ccc(N2CCN(C(=O)c3ccccc3Cl)CC2)cc1)c1cccnc1 | active
6 | O=C(Nc1ccc(N2CCN(C(=O)c3ccc(F)cc3)CC2)cc1)c1cccnc1 | active
7 | O=C(Nc1ccc(N2CCN(C(=O)c3ccccc3Cl)CC2)cc1)c1ccccc1 | inactive
8 | CCOc1ccc(NCc2cc3c(C)nn(-c4ccccc4)c3[nH]c2=O)cc1 | inactive
9 | O=C(Nc1ccc(N2CCN(C(=O)c3ccccc3Cl)CC2)cc1)c1ccncc1 | active
10 | O=C(Nc1ccc(N2CCN(C(=O)c3ccc(F)cc3)CC2)cc1)c1ccccc1 | active
11 | O=C(Nc1ccc(N2CCN(C(=O)c3ccccc3)CC2)cc1)c1cccnc1 | active
12 | O=C(Nc1ccc(N2CCN(C(=O)c3ccccc3)CC2)cc1)c1cncc(Br)c1 | inactive
13 | O=C(Nc1ccc(N2CCN(C(=O)c3ccccc3Cl)CC2)cc1)c1ccccn1 | active
14 | CCOc1ccc(NCc2cc3c(-c4ccc(F)cc4)nn(-c4ccccc4)c3[nH]c2=O)cc1 | inactive
15 | O=C(Nc1ccc(N2CCN(C(=O)c3ccccc3F)CC2)cc1)c1cccc(Br)c1 | active
16 | O=C(Nc1ccc(N2CCN(C(=O)c3ccccc3F)CC2)cc1)c1cc(Br)cc(Br)c1 | active
